Source: PubChem BioAssay (NCI)
About 79,000 compounds went through this panel and 15% of them were active in at least one assay; those are over-represented in the sample as a whole. Calls of active or inactive are those of the source. No stated cut-off is given here; in the data, active means growth inhibition above about 70%; inactive means the rest.

Experiment: NCI Yeast Anticancer Drug Screen. Data for the mgt1 strain (AID 153)
Conditions: S. cerevisiae mgt1 mutant growth inhibition, hits give high values
Description: Growth inhibition of yeast strains with defined genetic alterations is measured as a screen for potential anti-cancer activity. Selected strains with alterations in DNA damage repair or cell cycle control were exposed to compounds and growth inhibition was measured relative to vehicle treated controls. The strain used in this assay is mgt1

Measured: growth inhibition

CN(C)/C=C/c1nnc([N+](=O)[O-])s1
active: at 100.0 µM 98%
inactive: at 1.2 µM -7% | at 3.7 µM -5% | at 11.0 µM -5% | at 33.0 µM -5%

CCOC(=O)C(Br)C(Br)c1ccccc1Cl (stereo not given)
active: at 33.0 µM 99% | at 100.0 µM 99%
inactive: at 1.2 µM 0% | at 3.7 µM 14% | at 11.0 µM 61%

COC(=O)Oc1cc(Cl)c(Cl)cc1Cl
inactive: at 1.2 µM -1% | at 3.7 µM 0% | at 11.0 µM 1% | at 33.0 µM -3% | at 100.0 µM 1%

COc1ccc(/C=C/C(=O)c2ccccc2)cc1OC
active: at 100.0 µM 96%
inactive: at 1.2 µM -3% | at 3.7 µM -30% | at 11.0 µM -24% | at 33.0 µM 55%

CSc1nnc(SC)nn1
active: at 33.0 µM 72% | at 100.0 µM 98%
inactive: at 1.2 µM 8% | at 3.7 µM 4% | at 11.0 µM 13%

CCO/C(C)=C(/C#N)C(N)=S
inactive: at 1.2 µM -2% | at 3.7 µM -4% | at 11.0 µM -5% | at 33.0 µM 14% | at 100.0 µM 0%

COc1cc2cc3c4cc(OC)c(OC)cc4cc[n+]3c(C)c2cc1OC
inactive: at 1.2 µM -21% | at 3.7 µM -29% | at 11.0 µM -38% | at 33.0 µM -34% | at 100.0 µM -31%

Oc1ccc2c(c1)C(O)CCCC2 (stereo not given)
inactive: at 1.2 µM -2% | at 3.7 µM 1% | at 11.0 µM 4% | at 33.0 µM 17%
active: at 100.0 µM 71%
